This note sets out measurements from PubChem BioAssay AID841 (Emory University Molecular Libraries Screening Center, 2007).

Each structure is given as a SMILES string. The campaign covered roughly 140,000 compounds. About 2,100 (1.5%) were called active. Rule as the data show it: active = protection mostly above about 24% (no sharp cut-off); inactive = mostly below about 26%. For the sample, actives were picked, then their nearest neighbours and some compounds at random.

The nature of the test: compounds protecting cells from measles virus cytopathic effect, primary screen, measles RdRp inhibitor project, single point, MLSMR library, absorbance (AID 841). The conditions noted are these: Measles virus-infected cells, CPE protection, at 4 µM, active compounds read high.
Turning to `O=C(CSc1ccc(C(F)(F)F)cc1[N+](=O)[O-])NCCOc1ccccc1`, the protection (pct of control) was 16.6% (inactive).
`O=C(COc1ccc([N+](=O)[O-])cc1)Nc1ccc(N2CCCC2)cc1`: the protection (pct of control) is 18.8% (inactive).
Next, `C/C(Cc1ccccc1)=N\NC(=O)CNC(=O)c1cccc(Br)c1`: 4.73% (inactive).
Next, `Cc1ccc(S(=O)(=O)NCC(=O)N(CC(=O)NC(C)(C)C)Cc2cccs2)cc1`: 32.1% (active).
Next, `C/C(=N/NC(=S)Nc1ccccc1)c1ccc2c(c1)OCO2`: 20.8% (inactive); `COc1ccc(-n2c(C)cc(C(=O)COC(=O)c3cc(OC)c(OC)cc3NC(=O)c3cccs3)c2C)cc1`: 5.86% (inactive).
With `O=C(Cc1ccc(-n2c(=O)[nH]c3ccccc3c2=O)cc1)N1CCN(c2cccc(Cl)c2)CC1`, the protection (pct of control) was 2.23% (inactive).
`CCCc1cc(-c2n[nH]c(=S)n2Cc2ccccc2)cs1`: the protection (pct of control) is 18% (inactive).
With `COc1ccc(CN2C(=O)CC(Cc3ccc(C)cc3)C2=O)cc1OC` (stereo unspecified), the protection (pct of control) was 7.23% (inactive).
In the case of `Cn1ncc2c(Nc3cccc4ccccc34)ncnc21` it was 3.59% (inactive); in that of `Cc1ccnc(N2CCCC(C(=O)Nc3cc(F)ccc3C)C2)n1` (stereo unspecified), 46.4% (active).
Take `COC(=O)c1ccc(C(=O)OC)c(NC(=S)N2CCCCC2)c1`: the protection (pct of control) is 5.41% (inactive).
On to `CN(c1ccccc1)S(=O)(=O)c1cccc(NC(=O)Cc2c(F)cccc2Cl)c1`, for which the protection (pct of control) was 5.27% (inactive).
In the case of `CN1CCN(S(=O)(=O)c2ccc(NC(=S)NC(=O)C3CC3)cc2)CC1` it was 7.47% (inactive); in that of `Cc1nnc(SCC(=O)N/N=C/c2cn(-c3ccccc3)nc2-c2ccc(F)cc2)n1-c1ccccc1`, 50.4% (active).
In the case of `CCOC(=O)c1sc(NC(=O)COc2ncnc3ccccc23)c(C(=O)OCC)c1C` it was 23.3% (inactive).
In the case of `CCCOC(=O)c1ccc(N2C(=O)c3ccccc3C2=O)cc1` it was 1.17% (inactive).
`Cc1nc(-c2ccccc2)cn2c1nc1ccccc12`: the protection (pct of control) was 23.6% (inactive).
In the case of `CCN(CC)S(=O)(=O)c1ccc(C)c(NC(=O)COc2ccc(Br)cc2Cl)c1` it was 52.8% (active); in that of `CCN(CC)S(=O)(=O)c1cc([N+](=O)[O-])ccc1N=Nc1c(O)n(C)c2ccccc12`, 4.65% (inactive).
Next, `O=C(CN1CCCCC1)N1c2ccccc2Sc2ccc(C(F)(F)F)cc21`: 5.95% (inactive); `CC(C)(C)C1CCC(=NNC(=O)c2ccc(Br)o2)CC1` (stereo unspecified): 3.96% (inactive); `O=C(NNC1CC(=O)N(c2cccc(Cl)c2)C1=O)c1cccnc1` (stereo unspecified): 8.5% (inactive).
Turning to `Cc1cc(NC(=O)CSc2nnc(-c3ccc(Cl)s3)o2)no1`, the protection (pct of control) was 86.1% (active).
As for `COc1ccc(NC(=O)CN2C(=O)C(c3ccccc3)=NC23CCCCCC3)cc1OC`, the protection (pct of control) is 12% (inactive).
In the case of `Cc1c(NC(=S)NCc2ccc(F)cc2)cccc1[N+](=O)[O-]` it was 18% (inactive); in that of `O=C(CSc1ccc(-c2ccc(F)cc2)nn1)Nc1ccc2c(c1)OCCO2`, 9.34% (inactive).
In the case of `CCOc1ccc(Br)cc1CSC(=N)N` it was 25.8% (active); in that of `CC(=O)Nc1ccc(S(=O)(=O)NC2(C(F)(F)F)C(=O)Nc3c2c(=O)[nH]c(=O)n3Cc2ccccc2)cc1` (stereo unspecified), 10.5% (inactive).
Next, `O=[N+]([O-])c1ccc(NCCCO)c(C(F)(F)F)c1`: 10.7% (inactive).
For `O=C(CN1CCCCCC1)N1c2ccccc2Sc2ccc(C(F)(F)F)cc21`, the protection (pct of control) is 27.8% (active).
As for `CCn1nc(C(=O)OCC(=O)N2c3ccccc3CC2C)c2ccccc2c1=O` (stereo unspecified), the protection (pct of control) was 10.5% (inactive).
In the case of `CCCC(=O)N1c2ccc(-c3csc(N)n3)cc2CC1C` (stereo unspecified) it was 79.2% (active); in that of `CCC(=O)Nc1cccc(NC(=O)c2cccnc2)c1`, 5.87% (inactive).
In the case of `CN(C)/C(=N\OC(=O)c1ccccc1)c1nonc1N`, the protection (pct of control) is 10.6% (inactive).
Next, `Cc1ccccc1Cn1nc(C)c(NC(=O)C(F)(F)F)c1C`: 2.3% (inactive); `C/C(=N/NC(=O)c1ccc(Br)o1)c1ccc(C)o1`: 13% (inactive); `CC(C)(C)C(=O)c1cnc(Nc2ccccc2)s1`: 2.07% (inactive).
As to `COC(=O)c1sc(N)c(C(=O)OC)c1COC(=O)CNS(=O)(=O)c1ccc(C)cc1`, the protection (pct of control) was 12.3% (inactive).
Next, `C=CCn1c2ccccc2c2nnc(SCc3[nH]c(=O)[nH]c3C(=O)CCCCC(=O)OCC)nc21`: 14.8% (inactive); `CCCC(C)C(=O)OCC(=O)Nc1c(Br)cc(C)cc1Br` (stereo unspecified): 5.66% (inactive); `O=C(NC(=S)Nc1cc(C(F)(F)F)ccc1N1CCOCC1)c1ccc(-c2cccc(Cl)c2)o1`: 1.76% (inactive).
In the case of `CCOC(=O)C1=C(N)N(c2ccc(C)cc2)C2=C(C(=O)CCC2)C1c1cccs1` (stereo unspecified) it was 20.1% (inactive); in that of `COC(=O)c1sccc1NC(=O)c1csc2c1CCCC2`, 9.63% (inactive); in that of `O=C(Nc1ccn(Cc2ccc(F)cc2)n1)c1ccncc1`, 61.8% (active).
Next, `Cc1nn(C)cc1CNC(=O)Nc1ccc(Cl)cc1`: 8.21% (inactive); `O=C(Nc1cccc(S(=O)(=O)N2CCCCC2)c1)c1ccc2c(c1)OCO2`: 8.22% (inactive); `COc1cc(OC)c(C(=O)Nc2ccccc2-c2ccccc2)cc1OC`: 39.7% (inactive).
On to `COc1ccc(Br)cc1C(=O)NC(=S)Nc1cc(-c2nc3ccccc3[nH]2)ccc1C`, for which the protection (pct of control) is 3.52% (inactive).
Next, `Cc1ccc(-n2ncc3c(Nc4cccc(C(=O)O)c4)ncnc32)cc1`: 7.56% (inactive); `COc1cc(/C=C2/C(=O)ON=C2C)ccc1OCc1ccccc1F`: 6.29% (inactive).
Next, `COc1ccccc1-c1nnc(NC(=O)c2ccc3ncsc3c2)o1`: 19.4% (inactive).
In the case of `COc1ccc(OC)c(/C=N/NC(=O)CSc2nnc(C)n2-c2ccccc2)c1` it was 6.95% (inactive).
`CCOCCCNC(=O)C(NC(=O)c1ccc(=O)[nH]c1)c1ccc(Cl)cc1` (stereo unspecified): the protection (pct of control) was 30.2% (active).
Next, `Cc1[nH]c2ccccc2c1C(=O)COC(=O)c1c(-c2ccccc2)noc1C`: 3.64% (inactive).
Next, `Cc1cc(=O)oc2ccc(OCC(=O)O)cc12`: 16.4% (inactive); `CCOc1ccc(N2C(=O)/C(=C/c3ccc(C)o3)N(C)C2=S)cc1`: 19.4% (inactive).
`CCn1c2ccccc2c2cc(NC(=O)COC(=O)c3ccccc3Br)ccc21`: the protection (pct of control) was 15.5% (inactive).
For the compound `COc1cc(-c2cc(C(=O)OCC(=O)Nc3ccc4c(c3)OCO4)c3ccccc3n2)cc(OC)c1OC`, the protection (pct of control) was 4.84% (inactive).
For the compound `CC(C)C(C)(C#N)NC(=O)CSc1nc2scc(-c3ccccc3)c2c(=O)[nH]1` (stereo unspecified), the protection (pct of control) was 8.49% (inactive).
In the case of `N#CCSc1nc2c(c(=O)n1Cc1ccccc1)C1(CCCC1)Cc1ccccc1-2` it was 1.58% (inactive).
